{"source": "PubChem BioAssay (NCATS)", "note": "Inconclusive results are not listed. Where a call stands in place of a potency, no number is given. The source made the active and inactive calls. Calls follow the shape of the dose curve; as a rule, active = well fitted inhibition curve with a large enough effect; inconclusive = small, poorly fitted or top-dose-only effect; inactive = flat fitted curve, though single readings scatter.", "data": [{"test_system": "MCC-26", "assay": "qHTS assay to identify novel small-molecules to repurpose for Merkel cell carcinoma treatment (AID 1296009); also: nearly all actives have a fitted effect of over 60% in size", "conditions": "MCC and control cell lines, CellTiter-Glo viability, 72 h; series mostly up to 46 µM", "source_text": "MCC is a rare and aggressive neuroendocrine skin cancer with limited treatment options. Approximately 80% of MCCs have the Merkel cell polyomavirus (MCPyV) DNA integrated into the host genome (virus-positive: VP-MCC) and viral oncogenes drive oncogenesis. The remaining MCCs are virus-negative (VN-MCC) and are caused by UV mutagenesis. To identify novel treatments for VP-MCC and/or VN-MCC we screened three VP-MCC cell lines (WAGA, MKL-1, MKL-2), three VN-MCC cell lines (MCC-13, MCC-26, UISO), and four immortalized, non-transformed control cell lines (HaCaT, HEK293T, CRL7250, NIH-3T3) against ~2,400 compounds in the NCGC Pharmaceutical Collection (NPC) and ~1,900 compounds in the Mechanism Interrogation PlatE (MiPE). Using cell viability as a readout (CellTiter-Glo assay) we found both overlapping and distinct drugs that can be repurposed for the treatment of VP-MCC and VN-MCC.\nA high-throughput screen was conducted in 1536-well white flat bottom plates (Corning) on a Kalypsys robotic system. Cell lines WAGA, MKL-1, MKL-2, MCC-13, MCC-26, UISO, HaCaT, HEK293T, CRL7250, and NIH-3T3 were screened against 2 small molecule annotated drug libraries NPC and MIPE in dose response (8 and 11 pt. respectively) measuring cell viability after 72 hours of incubation. […] A 1,536 pintool (Kalypsys) was used to transfer 23 nL of compound in DMSO to the 1,536-well assay plates. After 72 hr incubation at 37 degree celsius, 2.5 uL of CellTiter-Glo (Promega) was dispensed into each well using a BiorapTR. Plates were incubated at room temperature for 10 min, transferred to a ViewLux (PerkinElmer) and the luminescence was recorded using an exposure time of 2 seconds. Relative luminescence units (RLUs) were normalized to in-plate controls (no cells as a positive (cytotoxicity) control, DMSO as negative control) and the normalized data was processed using NCATS in-house software.", "values": [{"smiles": "C[C@]12CCC(=O)C=C1CC[C@@H]1[C@@H]2CC[C@@]2(C)[C@H]1CC[C@]2(C)O", "Potency": "inactive"}, {"smiles": "CCCN(CCC)C(=O)Cc1c(-c2ccc(Cl)cc2)nc2ccc(Cl)cn12", "Potency": "inactive"}, {"smiles": "CC(C(=O)c1ccccc1)N(C)C", "note": "(stereo not given)", "Potency": "inactive"}, {"smiles": "C=C(C)[C@H]1CN[C@H](C(=O)O)[C@H]1CC(=O)O", "Potency": "inactive"}, {"smiles": "CCOP(=S)(OCC)Oc1ccc2c(C)c(Cl)c(=O)oc2c1", "Potency": "inactive"}, {"smiles": "CN1C(=O)NC(=O)C(C)(C2=CCCCC2)C1=O", "note": "(stereo not given)", "Potency": "inactive"}, {"smiles": "CC(NC(C)(C)C)C(=O)c1cccc(Cl)c1", "note": "(stereo not given)", "Potency": "inactive"}, {"smiles": "C[C@]12CC[C@@H]3c4ccc(OC(=O)N(CCCl)CCCl)cc4CC[C@H]3[C@@H]1CC[C@@H]2O", "Potency": "inactive"}, {"smiles": "COc1ccc2c3c1O[C@H]1[C@H](O)CC[C@H]4[C@@H](C2)N(C)CC[C@@]341", "Potency": "inactive"}, {"smiles": "C[C@]12CC[C@@H]3c4ccc(OC(=O)N(CCCl)CCCl)cc4CC[C@H]3[C@@H]1CC[C@@H]2OP(=O)(O)O", "Potency": "inactive"}, {"smiles": "CCN(CCO)CCn1c(Cc2ccccc2)nc2c1c(=O)n(C)c(=O)n2C", "Potency": "inactive"}, {"smiles": "CC(=O)C1CCOC1=O", "note": "(stereo not given)", "Potency": "inactive"}, {"smiles": "CCN[C@H](C)Cc1cccc(C(F)(F)F)c1", "Potency": "inactive"}, {"smiles": "C[C@]12CCC(=O)C=C1CC[C@@H]1[C@H]3CC[C@](C)(O)[C@@]3(C)CC[C@@H]12", "Potency": "inactive"}, {"smiles": "CCC1(c2ccc(N)cc2)CCC(=O)NC1=O", "note": "(stereo not given)", "Potency": "inactive"}, {"smiles": "C#CC(O)(C=CCl)CC", "note": "(stereo not given)", "Potency": "inactive"}, {"smiles": "CNC(C)(C)Cc1ccccc1", "Potency": "inactive"}, {"smiles": "COP(=S)(OC)Oc1ccc(S(=O)(=O)N(C)C)cc1", "Potency": "inactive"}, {"smiles": "C[C@]12Cc3cn[nH]c3C[C@@H]1CC[C@@H]1[C@@H]2CC[C@@]2(C)[C@H]1CC[C@]2(C)O", "Potency": "inactive"}, {"smiles": "CCc1cc2c(s1)-n1c(C)nnc1CN=C2c1ccccc1Cl", "Potency": "inactive"}, {"smiles": "c1ccc(CN2CCNCC2)cc1", "Potency": "inactive"}, {"smiles": "NC1=NC(=O)C(c2ccccc2)O1", "note": "(stereo not given)", "Potency": "inactive"}, {"smiles": "CC(C)(C)NCC(O)c1cc(Cl)c(N)c(C(F)(F)F)c1", "note": "(stereo not given)", "Potency": "inactive"}, {"smiles": "COc1cc(CCN)cc(OC)c1OC", "Potency": "inactive"}, {"smiles": "ClCCN1CCCC1", "Potency": "inactive"}, {"smiles": "Nc1ccc([As](=O)(O)O)cc1", "Potency": "inactive"}, {"smiles": "CN1C(=O)COc2c(C(=O)NC3CN4CCC3CC4)cc(Cl)cc21", "note": "(stereo not given)", "Potency": "inactive"}, {"smiles": "CCC(C)(C)c1ccc(O)cc1", "Potency": "inactive"}, {"smiles": "Clc1cccc(SC2CCNCC2)n1", "Potency": "inactive"}, {"smiles": "NNc1ccccc1", "Potency": "inactive"}, {"smiles": "NCCc1ccc(O)cc1", "Potency": "inactive"}, {"smiles": "CN1CC[C@]23c4c5ccc(O)c4O[C@H]2[C@@H](O)CC[C@H]3[C@H]1C5", "Potency": "inactive"}, {"smiles": "COc1cc(OC)c(OC)cc1C=O", "Potency": "inactive"}, {"smiles": "O=P1(N(CCCl)CCCl)NCCCO1", "note": "(stereo not given)", "Potency": "inactive"}, {"smiles": "CN1CC[C@]23c4c5ccc(O)c4O[C@H]2[C@@H](O)C=C[C@H]3[C@H]1C5", "Potency": "inactive"}, {"smiles": "CC(C)C[C@H](CN)CC(=O)O", "Potency": "inactive"}, {"smiles": "CC(Cc1ccccc1)N(C)Cc1ccco1", "note": "(stereo not given)", "Potency": "inactive"}, {"smiles": "CC(C)(C)NCC(O)c1ccccc1Cl", "note": "(stereo not given)", "Potency": "inactive"}, {"smiles": "CCN[C@@H](C)Cc1cccc(C(F)(F)F)c1", "Potency": "inactive"}, {"smiles": "Clc1ccccc1N1CCNCC1", "Potency": "inactive"}]}]}
